# Measured values reported in PubChem BioAssay (Tox21).
# Several values for one entry are separate records, joined by “and”; a condition that tells them apart may be missing. Equal values may be shown once. Inconclusive results are not listed. Where a call stands in place of a potency, no number is given. Activity calls are given as the source filed them. Unless noted, calls come from the whole dose curve; as a rule, active = well fitted curve in the direction sought with a large enough effect in the repeat runs; inconclusive = weak or mixed curves; inactive = no such curve, though single readings can be large; an effect the other way counts as inactive or inconclusive.
# Columns and labels:
# [1] = qHTS assay to identify aromatase inhibitors - cell viability counter screen (AID 743084);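 note: cells stimulated with testosterone during compound exposure; nearly all actives have a fitted effect of over 55% in size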; note: potency is the fitted concentration of half-maximal effect
# [2] = qHTS assay to identify small molecule that activate the aryl hydrocarbon receptor (AhR) signaling pathway - cell viability counter screen (AID 743086); note: nearly all actives have a fitted effect of over 45% in size; note: potency is the fitted concentration of half-maximal effect
# Outline: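 HepG2-AhR-luc (HG2L7.5c1) cells, 4000/well, were preincubated 5 h at 37C, exposed to compound in qHTS format for 24 hr at 37C, then given CellTiter-Fluor for 30 min; viability was read as fluorescence in the reporter wells.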
# [3] = qHTS assay to identify small molecule antagonists of the peroxisome proliferator-activated receptor gamma (PPARg) signaling pathway - cell viability counter screen (AID 743194); note: nearly all actives have a fitted effect of over 55% in size; note: potency is the fitted concentration of half-maximal effect
# Outline: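 PPARg-UAS-bla HEK293H cells were plated, rested 5 h at 37 C, then treated with compounds plus rosiglitazone (50 nM final) for 17 h at 37 C; viability was then read by CellTiter-Glo luminescence after 30 min at room temperature.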
# [4] = qHTS assay for small molecule agonists of the antioxidant response element (ARE) signaling pathway (AID 743202; active = well fitted activation curve with a large enough effect in the signal ratio in the repeat runs, not every such curve was filed as active; the % refers to the signal ratio; note: potency is the fitted concentration of half-maximal effect)
# Outline: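 Following a 16 h, 37 C exposure of reporter HepG2 cells (ARE-driven beta-lactamase, 2,000 cells/well) to compounds, FRET substrate was applied for 2 h at room temperature and fluorescence intensity recorded.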
# [5] = qHTS assay for small molecule agonists of the antioxidant response element (ARE) signaling pathway - cell viability counter screen (AID 743203; calls by dose curve; note: nearly all actives have a fitted effect of over 55% in size; note: potency is the fitted concentration of half-maximal effect)
# Outline: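 ATP content via CellTiter-Glo luminescence served as the viability measure. Cells: ARE-bla HepG2, 2,000 per well. Exposure: 16 hrs, 37C/5% CO2.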
# [6] = qHTS assay for small molecule activators of the heat shock response signaling pathway - cell viability counter screen (AID 743209); note: nearly all actives have a fitted effect of over 50% in size
# Outline: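 Compounds dissolved in DMSO were added to overnight-plated HSE-bla HeLa cells and left 5 h at 37 C. Cell viability was quantified by luminescence using CellTiter-Glo.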
# [7] = qHTS assay for small molecule activators of the heat shock response signaling pathway (AID 743210; active = well fitted activation curve with a large enough effect in the signal ratio in the repeat runs, with a control signal flat, not every such curve was filed as active; the % refers to the signal ratio; note: series mostly up to about 63 µM)
# Outline: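 Heat shock element–beta-lactamase HeLa reporter cells; qHTS with compounds for 5 h at 37 C; detection by FRET substrate fluorescence after 2.5 h at RT.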
# [8] = molecular target: Peroxisome proliferator-activated receptor gamma (Homo sapiens) (UniProt P37231); test: qHTS assay to identify small molecule agonists of the peroxisome proliferator-activated receptor gamma (PPARg) signaling pathway (AID 743094; active = well fitted activation curve with a large enough effect in the signal ratio in the repeat runs, not every such curve was filed as active; the % refers to the signal ratio; note: potency is the fitted concentration of half-maximal effect)
# Outline: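 Agonism was assessed in a beta-lactamase reporter system, HEK293H cells with a stably integrated UAS-bla construct under PPARg control; the 17 h treatment at 37C preceded a 1 h room-temperature FRET substrate read.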
# [9] = molecular target: Peroxisome proliferator-activated receptor gamma (Homo sapiens) (UniProt P37231); test: qHTS assay to identify small molecule antagonists of the peroxisome proliferator-activated receptor gamma (PPARg) signaling pathway (AID 743191; calls by dose curve; note: series mostly up to about 63 µM; nearly all actives have a fitted effect of over 30% in size)
# Outline: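 GeneBLAzer PPARg UAS-bla HEK293H cells carrying a UAS-driven beta-lactamase reporter were plated at 3000 cells/well, preincubated 5 h at 37C, then given compound for 17 h at 37C; LiveBLAzer B/G FRET substrate was read after 1 h at room temperature.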
# Peroxisome proliferator-activated receptor gamma (Homo sapiens), sequence (P37231 whole entry, looked up): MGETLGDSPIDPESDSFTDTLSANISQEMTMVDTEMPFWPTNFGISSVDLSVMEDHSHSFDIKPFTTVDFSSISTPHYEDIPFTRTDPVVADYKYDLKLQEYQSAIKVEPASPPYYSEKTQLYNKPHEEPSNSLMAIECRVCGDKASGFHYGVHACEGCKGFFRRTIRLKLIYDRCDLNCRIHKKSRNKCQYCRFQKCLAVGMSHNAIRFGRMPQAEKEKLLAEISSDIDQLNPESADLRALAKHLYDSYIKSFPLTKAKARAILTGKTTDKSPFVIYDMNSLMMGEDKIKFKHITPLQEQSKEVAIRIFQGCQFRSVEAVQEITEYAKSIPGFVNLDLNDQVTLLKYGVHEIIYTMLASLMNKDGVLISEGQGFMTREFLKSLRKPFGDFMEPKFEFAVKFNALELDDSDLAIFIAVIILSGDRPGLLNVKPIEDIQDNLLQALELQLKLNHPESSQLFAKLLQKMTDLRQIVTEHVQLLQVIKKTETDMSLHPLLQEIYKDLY
SMILES,Potency [1],Potency [2],Potency [3],Potency [4],Potency [5],outcome [6],outcome [7],Potency [8],Potency [9]
OCC(O)c1ccccc1 (stereo not drawn),inactive,inactive,inactive,inactive,inactive,inactive,inactive,,
C(/C=C/C=C/Nc1ccccc1)=Nc1ccccc1,inactive,inactive,inactive,,inactive,,inactive,inactive,
O=c1c2ccccc2oc2ccccc12,inactive,inactive,inactive,inactive,inactive,inactive,,,
C[C@H](CN1CCCC1)C(=O)c1ccc(C(F)(F)F)cc1,inactive,inactive,inactive,,inactive,inactive,inactive,inactive,
CCC1=C(C)CN(C(=O)NCCc2ccc(S(=O)(=O)NC(=O)NC3CCC(C)CC3)cc2)C1=O (stereo not drawn),inactive,inactive,inactive,,inactive,inactive,inactive,,
CC(C)(C(=O)O)c1ccc(C(O)CCCN2CCC(C(O)(c3ccccc3)c3ccccc3)CC2)cc1 (stereo not drawn),inactive,inactive,,,inactive,inactive,inactive,inactive,inactive
O=C(O)c1c2ccccc2cc2ccccc12,inactive,inactive,inactive,,inactive,inactive,inactive,,inactive
CCCCCC1CCC(=O)O1 (stereo not drawn),inactive,inactive,,inactive,inactive,inactive,inactive,inactive,inactive
Clc1cc(Cl)c2c(c1)N=C1CCCCCN1C2,inactive,inactive,inactive,,inactive,inactive,inactive,inactive,
CCCCCCCCCC(C)C=O (stereo not drawn),inactive,inactive,inactive,,,inactive,,19.5 µM (active),
CC(C)C[C@H](NC(=O)[C@H](Cc1ccccc1)NC(=O)c1cnccn1)B(O)O,1.33 µM (active),376 nM (active) and 335 nM (active),0.0841 µM (active),0.0237 µM (active),0.335 µM (active),,,,
CCCCCCCCNC,inactive,inactive,inactive,inactive,inactive,inactive,inactive,inactive,
CC(=O)c1ccc(Cl)c(Cl)c1Cl,inactive,inactive,inactive,,inactive,inactive,inactive,inactive,
CCCc1nc(C)c2c(=O)[nH]c(-c3cc(S(=O)(=O)N4CCN(CC)CC4)ccc3OCC)nn12,inactive,inactive,,,inactive,inactive,inactive,inactive,inactive
Cc1nc(C)c(C)nc1C,inactive,inactive,,,,,inactive,inactive,inactive
Clc1nc2ccccc2nc1Cl,inactive,inactive,inactive,inactive,inactive,inactive,,,
Cc1c(Nc2ncccc2C(=O)O)cccc1C(F)(F)F,inactive,inactive,inactive,,inactive,inactive,inactive,,
CO[C@@H]1COCC[C@@H]1N[C@@H]1CC[C@@](C(=O)N2CCc3ncc(C(F)(F)F)cc3C2)(C(C)C)C1,inactive,inactive,inactive,,,inactive,inactive,inactive,inactive

SMILES,Potency [1],Potency [2],Potency [3],Potency [4],Potency [5],outcome [6],outcome [7],Potency [8],Potency [9]
N#CCCCC(C#N)CCC#N (stereo not drawn),inactive,inactive,,,,inactive,inactive,inactive,
CC(C(=O)O)c1ccc(/C=C2\CCCCC2=O)cc1 (stereo not drawn),inactive,inactive,inactive,29.8 µM (active),,inactive,inactive,,inactive
FC(F)(Cl)C(F)(Cl)Cl,inactive,inactive,,inactive,inactive,inactive,inactive,inactive,inactive
Cc1ccc2c(Cl)cc(Cl)c(O)c2n1,23.7 µM (active),inactive,inactive,,,inactive,inactive,9.52 µM (active),inactive
Cc1c(-c2cccnc2)c2ccccc2n1CCCCC(=O)O,inactive,inactive,inactive,,inactive,inactive,inactive,,
CCc1ccc2c(c1)C(=O)c1ccccc1C2=O,inactive,inactive,inactive,,inactive,inactive,inactive,inactive,
S=c1[nH][nH]c(=S)s1,inactive,inactive,inactive,,inactive,inactive,inactive,,
CC(O)CN (stereo not drawn),inactive,inactive,inactive,inactive,,inactive,,inactive,
CC(=O)c1cccnc1,inactive,inactive,,,inactive,inactive,,inactive,
O=C(O)c1cc(C(=O)O)c(C(=O)O)cc1C(=O)O,inactive,inactive,inactive,,inactive,inactive,inactive,,
c1ccc(-c2ccc(-c3ccccc3)cc2)cc1,inactive,inactive,inactive,inactive,inactive,inactive,,inactive,
CCCCCO,inactive,inactive,inactive,,inactive,inactive,inactive,,
COc1ccc(/C=C/c2cc(OC)cc(=O)o2)cc1,inactive,inactive,inactive,0.443 µM (active),inactive,,inactive,inactive,
CC(C)=CCC/C(C)=C/C=N/O,inactive,inactive,inactive,,inactive,,inactive,inactive,
COc1cc(CNC(=O)CCCC/C=C/C(C)C)ccc1O,inactive,inactive,inactive,47.3 µM (active),inactive,inactive,inactive,inactive,
CC(C)Oc1ccccc1O,inactive,inactive,inactive,inactive,inactive,inactive,inactive,inactive,
O=C(O)c1cccc(C(=O)O)c1C(=O)O,inactive,inactive,inactive,,inactive,,inactive,inactive,
